Compounds with a hit are over-represented: about 5.4% of the library has one in this group of screens.
PP5 inh: PP5 (human) phosphatase inhibition | P53041 | purified PP5c, OMFP substrate fluorescence | inhibition, % at 6.7 µM | 0.18% of 320,000 active | AID 1987;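 active = inhibition above the campaign's mean inhibition across all tested compounds plus 3 SD, cut at about 9.5% in these data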
CSC inhib: blocks cancer stem cells; cancer stem cell-like cells viability, luminescence; inhibition, % at 7.5 µM; 1.1% of 300,000 active; AID 2717; in the data active = inhibition above about 75%; inconclusive = no clear call, values can overlap the other calls; tested in HMLE shEcad cells
Calb FLC: C. albicans growth modulation with fluconazole | C. albicans CaCi-2 (fluconazole-resistant clinical isolate) + fluconazole, Alamar Blue growth, 48 h | growth inhibition, % (test concentration not listed) | 0.57% of 300,000 active;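 active = growth inhibition above about 58% in most replicates, limit read from the data, passing the limit was not always enough; inconclusive = exactly half the replicates above a set limit; inactive = most replicates below a set limit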;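 note: all wells also contain fluconazole at 8 µg/ml as a sub-toxic cotreatment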
PP1 inh: PP1-alpha (human) inhibition in PP5 counter-screen. P62136. purified PP1alpha, OMFP fluorescence. inhibition, % at 6.7 µM. 0.9% of 320,000 active;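 active = inhibition above the mean inhibition of all tested compounds plus 3 SD, computed separately for each screening campaign, cut at about 15% in these data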
Target sequence (P62136 whole entry, looked up): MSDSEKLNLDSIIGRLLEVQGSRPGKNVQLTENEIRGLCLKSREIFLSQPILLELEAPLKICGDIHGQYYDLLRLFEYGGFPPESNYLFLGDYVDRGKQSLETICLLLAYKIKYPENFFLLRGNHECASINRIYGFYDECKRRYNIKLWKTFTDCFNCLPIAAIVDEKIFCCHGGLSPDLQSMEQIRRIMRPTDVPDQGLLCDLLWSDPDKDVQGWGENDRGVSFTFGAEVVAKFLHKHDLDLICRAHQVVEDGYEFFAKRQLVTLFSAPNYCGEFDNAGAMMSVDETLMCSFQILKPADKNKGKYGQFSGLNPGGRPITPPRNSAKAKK
ALR H2O2 inh: blocks human ALR sulfhydryl oxidase activity | P55789 | purified ALR, DTT oxidation, H2O2 HRP-luminol luminescence | inhibition, % (test concentration not listed) | 3.8% of 290,000 active | AID 485317;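 active = mean replicate inhibition above about 79%, with every replicate also reaching it, limit read from the data; inconclusive = only one of the two criteria met; inactive = mean below limit and not every replicate reaching it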
Target sequence (P55789 whole entry, looked up): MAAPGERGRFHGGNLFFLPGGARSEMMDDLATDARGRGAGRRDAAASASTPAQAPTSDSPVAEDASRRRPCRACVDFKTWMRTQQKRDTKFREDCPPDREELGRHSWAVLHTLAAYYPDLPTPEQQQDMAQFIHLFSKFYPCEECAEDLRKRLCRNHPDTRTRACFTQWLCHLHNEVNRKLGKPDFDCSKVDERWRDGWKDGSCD
A number is an active result; n = inactive; u = inconclusive; x = not tested or not shown.

SMILES	PP5 inh	CSC inhib	Calb FLC	PP1 inh	ALR H2O2 inh
CCn1cc(C(=O)NCc2ccco2)c(=O)c2cc(S(=O)(=O)N3CC(C)CC(C)C3)ccc21 (centres undefined)	n	83	n	n	n
O=C(Nn1cnnc1)c1ccc(Cl)cc1	9.6	n	n	n	n
CCC(c1nnnn1CCc1ccccc1)N1CCN(c2ccc(OC)cc2)CC1 (centres undefined)	n	n	n	n	n
COc1cccc(C=Nc2ccc(N3CCOCC3)cc2)c1O	n	n	n	n	98.7
COc1ccc(NC(=O)CN(C)C(=O)Cn2c(=O)oc3ccccc32)cc1	n	n	n	n	n
CCOC(=O)C[C@H]1c2cc(F)ccc2S(=O)(=O)N1C(C)(C)C	n	n	n	n	u
CCN(c1cccc(C)c1)S(=O)(=O)c1ccc2c(c1)oc(=O)n2C	n	n	n	n	n
COc1ccc(CCNC(=O)c2cc3c(=O)n4cccc(C)c4nc3n(Cc3ccco3)c2=N)cc1OC	n	n	n	n	76
COCc1cc(Sc2ccc(Br)cc2)nc(-c2ccccc2)n1	n	n	n	n	99
Clc1cccc(/C=N/Nc2nnc(Cl)c3ccccc23)c1	n	n	n	n	n
CCCCCOc1cccc(C2C(C(=O)c3cccs3)=C(O)C(=O)N2CCN2CCOCC2)c1 (centres undefined)	n	n	n	n	n
CCC(=O)Nc1nnc(S(=O)(=O)N(CC)c2ccc(OC)cc2)s1	n	n	n	n	x
CCCCn1c(NC(C)=O)c(C#N)c2nc3ccccc3nc21	n	n	u	n	n
Cc1ccc(NC(=O)CCNC(=O)c2ccco2)cc1	n	n	n	n	n
Cc1onc(-c2c(Cl)cccc2Cl)c1C(=O)O/N=C(\C#N)c1ccccc1	n	x	n	n	n
COc1ccc(Br)cc1/C=N/Nc1ccccn1	x	n	n	x	n
O=[N+]([O-])c1ccc(/C=C/c2ccc3cccc(O)c3n2)cc1	n	n	n	n	n
O=C(NCCc1ccc(Cl)cc1)C(=O)c1c[nH]c2ccccc12	n	n	n	n	n
CC12CCC(C/C1=N\N=C1\NC(=O)/C(=C\c3ccc(Cl)cc3)S1)C2(C)C (centres undefined)	n	122	n	n	n
COCCNC(=O)c1cccc2c1C(=O)c1ccc(N3CCOCC3)cc1S2(=O)=O	x	x	x	x	n
COC(=O)c1ccc(NC(=O)CSC2=NCCN2)cc1	n	n	n	n	99
COc1cc(OC)cc(C(=O)NC(C(=O)Nc2ccc3c(c2)CCC3)C(C)C)c1 (centres undefined)	n	x	x	n	x
Cc1ccc(C(=O)NCCSc2snnc2C)cc1	n	n	n	n	94
CC(Oc1ccc(Cl)cc1C(N)=O)C(=O)N1CCc2ccccc21 (centres undefined)	x	n	x	x	n
C[C@@H]1CC[C@H]2C(=O)N3[C@@H](CC[C@@H](C)[C@@H]3c3ccc(Br)cc3)C(=O)N2[C@H]1c1ccc(Br)cc1	n	79	n	n	n
SMILES	PP5 inh	CSC inhib	Calb FLC	PP1 inh	ALR H2O2 inh
COc1ccc(N2C(=O)CC(NCc3cccc(F)c3)C2=O)cc1 (centres undefined)	n	n	x	n	n
N=C1/C(=C/c2cccs2)C(=O)N=C2SN=C(SCc3ccccc3)N12	n	n	n	n	95.6
COc1cc(/C(C)=N/NC(=O)CSc2nnc(C)s2)ccc1O	n	n	n	n	94.5
CC(C)(C)OC(=O)N1CCC(c2c(C(=O)NCC3CCN(C4CCCC4)C3)cnn2-c2ccc(F)cc2)CC1 (centres undefined)	n	n	n	n	n
O=C(N/N=C/c1ccc(O)cc1)c1cc(C2CC2)[nH]n1	n	n	n	n	99.2
C=CCn1cccc(C(=O)Nc2ccc(N(C)C)cc2)c1=O	n	n	n	n	98.8
COc1ccc(NC(C)C(=O)N/N=C/c2c(O)ccc3ccccc23)cc1 (centres undefined)	x	n	n	x	n
O=C(/C=C/c1ccc[nH]1)c1ccccc1	n	n	n	n	97.5
CCN(CC)c1ccc(CC(=O)NC(C)Cc2ccccc2)cc1 (centres undefined)	n	n	n	n	100
CCOC(=O)Nc1nc(-c2ccccc2)c(C(=O)c2ccc(Cl)cc2)s1	n	80.6	n	n	n
CC1=C(C(=O)OCCNC(=O)c2ccccc2O)C(c2ccccc2[N+](=O)[O-])C(C(=O)OCC2CCCO2)=C(C)N1 (centres undefined)	n	n	n	n	n
O=[N+]([O-])c1cc(S(=O)(=O)Nc2ccccc2)ccc1N1CCN(c2ccc(O)cc2)CC1	n	77	n	n	x
CCCC1=C(C(=O)OCC)C(c2ccc(F)cc2)n2ncnc2N1 (centres undefined)	n	n	n	n	n
CN1CCCC1CCNc1ccc2sc3ccccc3c(=O)c2c1 (centres undefined)	n	n	n	n	97.8
CCOC(=O)c1[nH]c2ccc(C)cc2c1NC(=O)CN1CCCCC1	n	n	n	n	98
COc1cc(/C=N/NS(=O)(=O)c2ccc3ccccc3c2)ccc1OCCN1CCOCC1	n	x	n	n	99
O=C1/C(=C\c2ccc3c(c2)OCO3)CCC/C1=C/c1ccc2c(c1)OCO2	n	n	n	n	n
Cc1cc(C)n(-c2nc(NCCCN(C)C)c3c4c(sc3n2)CCCC4)n1	n	n	n	n	n
Cc1ccc(C(=O)N2CCN(c3ccccc3O)CC2)cc1S(=O)(=O)N1CCCCC1	n	n	n	n	97.6
O=c1nc(N/N=C/c2ccccn2)cn[nH]1	n	82	106	n	x
COc1cccc(-c2nc(CS(=O)(=O)CC(=O)NCCCN3CCN(C)CC3)c(C)o2)c1	n	n	n	n	99
COC(=O)c1ccccc1NC(=S)NC(=O)c1ccccc1	n	x	n	n	98
CC(C)NC(=O)CCNS(=O)(=O)c1ccc(Br)cc1	n	n	n	n	n
CCCCCCCCN1[C@@H](CC(=O)O)c2cc(C(F)(F)F)ccc2S1(=O)=O	n	n	n	n	98
CCCNc1cc(C)oc(=O)c1C(=O)CC	n	n	n	n	n
SMILES	PP5 inh	CSC inhib	Calb FLC	PP1 inh	ALR H2O2 inh
O=C(N/N=C/c1c(O)ccc2ccccc12)c1cccnc1	n	u	100	n	n
COc1ccccc1C(=O)N/C(=C\c1ccc(Br)cc1)C(=O)NCCC(=O)O	n	n	n	n	n
COC(=O)c1c(-c2ccc(N(C)C)cc2)sc2ccc(OC)cc12	x	105.6	x	x	n
CCc1ccc(NC(=O)CSc2nc(=O)n(CCN(C)C)c3c2CCCC3)cc1	n	n	n	n	99
CCN(CC)CCn1c2c(c(SCC(=O)Nc3nc4ccc(C)cc4s3)nc1=O)CCC2	n	n	n	n	n
Cc1nc2ccccn2c1C(=O)NNC(=S)Nc1ccccc1	n	n	n	n	97
COc1ccc(N2CCN(C(=O)CCS(=O)(=O)c3ccc(OC)cc3)CC2)cc1	n	n	n	n	79
CCc1c(C)nc(SCC(=O)NNC(=O)c2ccco2)[nH]c1=O	n	n	n	n	n
CCOC(=O)Cn1nnnc1CN1CCN(c2ccc(OC)cc2)CC1	n	n	n	n	91.7
COc1ccc(C(=O)NC(=S)Nc2cccc(S(=O)(=O)N3CCOCC3)c2)cc1	n	n	n	n	n

Screening data (PubChem)
